PriA SSB inh = blocks PriA binding to SSB C-terminal tail; AlphaScreen SSBct-PriA binding, biotinylated peptide; inhibition, % at 33 µM; 0.6% of 430,000 active; in the data active means inhibition mostly above about 37%, no sharp cut-off; inactive means mostly below about 20%;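 further: plate controls were negative control peptide for no effect and reference peptide for full effect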
Sa RN4220 lethal = kills Staphylococcus aureus RN4220. S. aureus RN4220 growth, OD600, 16 h. inhibition, % (concentration not given with the values). 0.33% of 330,000 active. AID 1259311; in the data active means inhibition above about 85%;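 further: plate controls were untreated cells for no effect and reference antibiotic for full effect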
ugtP null kill = growth inhibition of S. aureus ugtP deletion strain. S. aureus RN4220 ugtP deletion, OD600 growth, 16 h. growth inhibition, % (test concentration not listed). 0.54% of 330,000 active; in the data active means growth inhibition above about 68%;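 further: plate controls were untreated wells for no effect and antibiotic for full effect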
* hit, by the source's call; ! = repeats disagree. Shown are actives, neighbours in structure and some others; about 1% of the full set was active somewhere.

Results for Cc1cc(Br)ccc1NC(=O)CSc1cccc2cccnc12 ?
PriA SSB inh: 82.4*

How did CC(C(=O)NCc1ccccn1)n1nc(-c2ccco2)ccc1=O (stereo not drawn) do in these assays?
PriA SSB inh: -8.0

How did O=C(CSc1cccc2cccnc12)NCCc1ccc(Cl)cc1 do in these assays?
PriA SSB inh: 77.0*

How did Brc1ccc(-c2cn3nc4c(nc3n2)CCCC4)cc1 do in these assays?
PriA SSB inh: -3.5; Sa RN4220 lethal: 2.4; ugtP null kill: 13.1

What do the screens show for `CC1=C(C(=O)O)N2C(=O)C(NC(=O)c3nn(C)cc3Cl)C2SC1` (stereo not drawn)?
PriA SSB inh: -7.9; Sa RN4220 lethal: 3.6; ugtP null kill: 7.4

Results for Oc1c(Cl)cccc1Cc1cc(Cl)cc(Cl)c1O ?
PriA SSB inh: 3.8; Sa RN4220 lethal: 99.8*; ugtP null kill: 99.9*

Results for CC(=O)OCC1=C(C(=O)O)N2C(=O)C(NC(=O)c3ccc(COc4cccc(Cl)c4Cl)o3)C2SC1 (stereo not drawn) ?
PriA SSB inh: -7.1; Sa RN4220 lethal: 100.3*; ugtP null kill: 100.5*

What do the screens show for `O=C(NCC[C@H](O)c1ccsc1)NCc1ccccc1`?
PriA SSB inh: 1.0

What do the screens show for `Nc1nc(-c2ccccn2)nc(N)c1Cc1c(F)cccc1Cl`?
PriA SSB inh: 35.2; Sa RN4220 lethal: 5.1; ugtP null kill: -5.7

Results for ON=C1c2ccccc2-c2ccccc21 ?
PriA SSB inh: -5.7; Sa RN4220 lethal: -3.4; ugtP null kill: 52.0

Results for N#Cc1nc(-c2cccs2)oc1NCCc1ccccc1 ?
PriA SSB inh: 21.4; Sa RN4220 lethal: -2.9; ugtP null kill: -0.8

Results for Cc1ccc(-n2ncc3c(C)nnc(SCC(=O)NCc4ccco4)c32)cc1C ?
PriA SSB inh: 7.0

How did COC(=O)N1CCc2c(sc(NC(=O)C3=COCCO3)c2C#N)C1 do in these assays?
PriA SSB inh: 1.6; Sa RN4220 lethal: -0.3; ugtP null kill: -3.6

How did CCn1cc(C(=O)O)c(=O)c2cc(F)c(N3CCN(C(=S)NC(=O)c4ccc(F)c(F)c4)CC3)cc21 do in these assays?
PriA SSB inh: -6.4; Sa RN4220 lethal: 99.6*; ugtP null kill: 99.9*

How did CC(=O)NC(c1ccco1)c1cc(F)c2cccnc2c1O (stereo not drawn) do in these assays?
PriA SSB inh: 72.9*; Sa RN4220 lethal: 10.7; ugtP null kill: -8.5

Results for Cc1ccc(C(=O)N2CCN(c3nccn3C)CC2)cc1C ?
PriA SSB inh: 16.0

What do the screens show for `CCOC(=O)c1oc2ccc(CNC3CCCCC3)c(Cl)c2c1C`?
PriA SSB inh: -1.9; Sa RN4220 lethal: -1.9; ugtP null kill: 82.3*

How did N=c1c2c(-c3ccccc3)c(-c3ccccc3)n(Cc3ccco3)c2ncn1CCCO do in these assays?
PriA SSB inh: 14.5; Sa RN4220 lethal: -4.5; ugtP null kill: 12.8

How did CS(=O)(=O)N1CCCC1C(=O)Nc1nc2ccc(Cl)cc2s1 (stereo not drawn) do in these assays?
PriA SSB inh: -4.0

Results for O=C(COc1ccc(Cl)cc1Cl)NCCn1ncc2c(=O)n(Cc3cccc4ccccc34)cnc21 ?
PriA SSB inh: -16.0

What do the screens show for `COc1ccc(N2CCN(CCNC(=O)C(=O)Nc3cc(Cl)ccc3OC)CC2)cc1`?
PriA SSB inh: -4.0

What do the screens show for `Cc1nc(C(=O)Nc2nc(-c3ccccn3)cs2)c(C(C)C)s1`?
PriA SSB inh: 68.0*

Results for O=S1(=O)Nc2c(ccc3cccnc23)-c2ccccc21 ?
PriA SSB inh: 96.9*; Sa RN4220 lethal: 98.5*; ugtP null kill: 98.4*

Results for Cc1ccc(CN=C2Nc3ccccc3CS2)cc1 ?
PriA SSB inh: -29.3; Sa RN4220 lethal: 40.6; ugtP null kill: 82.2*

What do the screens show for `CCOc1ccc(Br)cc1C=NO`?
PriA SSB inh: -8.0; Sa RN4220 lethal: 6.0; ugtP null kill: 15.4

What do the screens show for `CN1C=CC=C/C1=C(/C#N)c1nc2ccccc2[nH]1`?
PriA SSB inh: -11.0

Results for CC(=O)N1CCc2cc(S(=O)(=O)Nc3ccc4c(c3)-c3nc(C)sc3CC4)ccc21 ?
PriA SSB inh: 8.0

Results for COc1ccc2nc(-c3ccc(F)c(NC(=O)c4cccc(C(F)(F)F)c4)c3)cn2n1 ?
PriA SSB inh: -21.0

How did CCOC(=O)Cn1nc(-c2ccco2)n(C2CC2)c1=O do in these assays?
PriA SSB inh: -4.0

How did O=c1[nH]c(-c2ccccn2)nc2ccccc12 do in these assays?
PriA SSB inh: 42.0*; Sa RN4220 lethal: 17.3; ugtP null kill: 17.0

Results for Cc1cc(NC(=O)CSc2ccc(NC(=O)c3ccco3)nn2)no1 ?
PriA SSB inh: -4.0

How did COc1ccc(Nc2nc(NC(C)(C)C)nc(N3CCOCC3)n2)c(OC)c1 do in these assays?
PriA SSB inh: 15.9; Sa RN4220 lethal: 1.0; ugtP null kill: 3.5

Results for COc1ccccc1CCNC(=O)C(=O)Nc1cc(C)on1 ?
PriA SSB inh: -7.0

Results for O=C(CSc1ccc(-c2ccccn2)nn1)Nc1ccc(F)cc1F ?
PriA SSB inh: 11.0; Sa RN4220 lethal: 3.2; ugtP null kill: 10.6

What do the screens show for `CON=C(C(=O)NC1C(=O)N2C(C(=O)O)=C(COC(C)=O)CSC12)c1csc(N)n1` (stereo not drawn)?
Sa RN4220 lethal: 100.4*; ugtP null kill: 100.0*

How did O=C1OC(C(=O)NCc2ccco2)Cc2ccc(Cl)cc21 (stereo not drawn) do in these assays?
PriA SSB inh: 7.0

How did CCOC(=O)C1=C(C)NC2=C(C(=O)c3ccccc32)C1c1ccc(O)cc1 (stereo not drawn) do in these assays?
PriA SSB inh: 52.5*; Sa RN4220 lethal: 2.1; ugtP null kill: -14.4

What do the screens show for `Oc1ccc(C=NNc2ccc(Cl)nn2)c(O)c1O`?
PriA SSB inh: -20.9

What do the screens show for `COCCn1c(C)cc(C2=NNC(=Nc3ccccc3)SC2)c1C`?
PriA SSB inh: 10.4; Sa RN4220 lethal: 3.3; ugtP null kill: -8.3

How did O=C(NCCCN1CCN(CCCNC(=O)c2ccccc2F)CC1)c1ccccc1F do in these assays?
PriA SSB inh: 61.3*; Sa RN4220 lethal: 4.1; ugtP null kill: 1.0

Results for O=C(NNC(=O)c1ccccn1)c1ccccn1 ?
PriA SSB inh: 57.5*

Results for COc1ccc2c(c1)C(=NN)c1cc(OC)ccc1-2 ?
PriA SSB inh: 47.0*; Sa RN4220 lethal: 3.0; ugtP null kill: 35.6

What do the screens show for `CC(=O)Nc1ccc(S(=O)(=O)NCCCCCCNS(=O)(=O)c2ccc(NC(C)=O)cc2)cc1`?
PriA SSB inh: 5.0

Results for c1ccc(-n2c(SCc3nc(-c4cccs4)no3)nnc2-c2ccco2)cc1 ?
PriA SSB inh: 87.3*; Sa RN4220 lethal: 13.6; ugtP null kill: 4.1

Results for Brc1ccccc1OCCNCc1ccccc1 ?
PriA SSB inh: -10.7; Sa RN4220 lethal: 3.5; ugtP null kill: -3.1

Results for COc1ccc(C(=O)Nc2ccccn2)cc1S(=O)(=O)N1CCOCC1 ?
PriA SSB inh: 10.4; Sa RN4220 lethal: 1.4; ugtP null kill: -0.5

What do the screens show for `O=C(Nc1ccccn1)C(=O)Nc1ccccn1`?
PriA SSB inh: -2.0; Sa RN4220 lethal: 3.7; ugtP null kill: 6.5

Results for CCN(CC)c1ccc(NC(=S)NC(=O)C2CCC2)cc1 ?
PriA SSB inh: 55.2*; Sa RN4220 lethal: 3.8; ugtP null kill: 14.2

How did O=C(Cn1cnc(-c2ccc(F)cc2)cc1=O)N1CCN(C(=O)c2ccco2)CC1 do in these assays?
PriA SSB inh: -7.0

How did COc1ccc(C(=O)NC(=S)Nc2ccc(CN3CCOCC3)cc2)cc1OC do in these assays?
PriA SSB inh: -1.7; Sa RN4220 lethal: 1.9; ugtP null kill: 42.3

What do the screens show for `CCCCCn1c(NS(=O)(=O)c2ccc(Cl)cc2)c(S(=O)(=O)c2ccc(C)cc2)c2nc3ccccc3nc21`?
PriA SSB inh: 43.0
